From ChEMBL document CHEMBL1961873, “Compounds: GSK PKIS; Assays: Nanosyn kinase panel” (2012)

Assays:
[1] = molecular target: T1, Tyrosine-protein kinase receptor TYRO3 (Homo sapiens) (UniProt Q06418); details: at 1 µM
T1 sequence (whole entry): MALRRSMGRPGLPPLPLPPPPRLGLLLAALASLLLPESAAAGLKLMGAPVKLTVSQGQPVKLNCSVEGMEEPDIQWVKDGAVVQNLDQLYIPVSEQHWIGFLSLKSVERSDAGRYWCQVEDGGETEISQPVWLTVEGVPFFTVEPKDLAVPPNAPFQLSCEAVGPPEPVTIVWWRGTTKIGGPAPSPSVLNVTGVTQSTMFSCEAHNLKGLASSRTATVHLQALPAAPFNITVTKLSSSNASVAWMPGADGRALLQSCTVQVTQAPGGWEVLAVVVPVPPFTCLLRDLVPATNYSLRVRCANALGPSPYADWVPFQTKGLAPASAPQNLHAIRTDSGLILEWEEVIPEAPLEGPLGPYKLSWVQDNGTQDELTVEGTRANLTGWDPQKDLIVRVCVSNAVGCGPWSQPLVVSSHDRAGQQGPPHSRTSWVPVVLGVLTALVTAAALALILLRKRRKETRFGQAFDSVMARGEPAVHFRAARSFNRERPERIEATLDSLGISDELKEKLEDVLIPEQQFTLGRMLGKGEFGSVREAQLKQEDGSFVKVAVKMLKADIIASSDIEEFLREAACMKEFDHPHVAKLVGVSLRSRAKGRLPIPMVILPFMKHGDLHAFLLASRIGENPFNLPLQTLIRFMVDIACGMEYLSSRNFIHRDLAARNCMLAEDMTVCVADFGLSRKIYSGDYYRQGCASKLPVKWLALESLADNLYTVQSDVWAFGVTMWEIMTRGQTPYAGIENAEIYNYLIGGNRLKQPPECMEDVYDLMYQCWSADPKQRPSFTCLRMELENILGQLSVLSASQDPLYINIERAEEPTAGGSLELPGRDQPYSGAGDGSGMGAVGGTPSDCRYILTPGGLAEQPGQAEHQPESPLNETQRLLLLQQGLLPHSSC

[2] = molecular target: Tyrosine-protein kinase Yes (Homo sapiens) (UniProt P07947); details: at 0.1 µM
Tyrosine-protein kinase Yes (Homo sapiens), sequence (P07947 2-543 limits assumed): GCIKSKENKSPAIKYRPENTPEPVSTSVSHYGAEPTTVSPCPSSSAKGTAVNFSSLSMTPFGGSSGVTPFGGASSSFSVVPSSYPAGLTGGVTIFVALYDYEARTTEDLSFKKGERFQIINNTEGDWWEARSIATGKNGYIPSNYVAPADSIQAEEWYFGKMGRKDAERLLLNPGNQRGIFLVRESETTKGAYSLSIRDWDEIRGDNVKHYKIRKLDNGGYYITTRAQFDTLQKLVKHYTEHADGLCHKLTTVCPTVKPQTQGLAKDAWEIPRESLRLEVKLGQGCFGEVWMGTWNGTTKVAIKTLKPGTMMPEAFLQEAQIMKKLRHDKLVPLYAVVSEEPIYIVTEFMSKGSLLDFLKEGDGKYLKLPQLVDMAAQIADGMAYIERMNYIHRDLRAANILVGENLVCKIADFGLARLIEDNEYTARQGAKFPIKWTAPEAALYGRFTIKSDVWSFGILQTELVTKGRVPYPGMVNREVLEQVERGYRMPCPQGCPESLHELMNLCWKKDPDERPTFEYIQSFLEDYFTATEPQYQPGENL

[3] = molecular target: Tyrosine-protein kinase Yes (Homo sapiens) (UniProt P07947); details: at 1 µM
[4] = molecular target: T2, Tyrosine-protein kinase ZAP-70 (Homo sapiens) (UniProt P43403); details: at 0.1 µM
T2 sequence (whole entry): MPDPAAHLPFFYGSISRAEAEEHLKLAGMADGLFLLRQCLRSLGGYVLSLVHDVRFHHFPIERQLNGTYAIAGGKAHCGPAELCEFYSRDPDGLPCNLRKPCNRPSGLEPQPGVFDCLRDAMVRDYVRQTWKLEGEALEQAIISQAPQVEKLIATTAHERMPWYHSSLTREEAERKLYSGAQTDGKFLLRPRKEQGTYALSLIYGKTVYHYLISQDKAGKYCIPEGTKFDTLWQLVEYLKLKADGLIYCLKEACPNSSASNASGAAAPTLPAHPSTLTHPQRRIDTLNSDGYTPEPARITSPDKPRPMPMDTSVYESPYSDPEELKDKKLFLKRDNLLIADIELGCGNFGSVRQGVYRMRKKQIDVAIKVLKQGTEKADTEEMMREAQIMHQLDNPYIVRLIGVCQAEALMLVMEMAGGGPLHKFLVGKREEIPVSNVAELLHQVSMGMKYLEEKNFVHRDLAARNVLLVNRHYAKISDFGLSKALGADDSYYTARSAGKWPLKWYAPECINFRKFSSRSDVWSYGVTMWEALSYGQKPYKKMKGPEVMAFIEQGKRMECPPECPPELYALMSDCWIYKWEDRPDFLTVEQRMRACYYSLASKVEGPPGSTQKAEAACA

[5] = molecular target: T2, Tyrosine-protein kinase ZAP-70 (Homo sapiens); details: at 1 µM
[6] = molecular target: Serine/threonine-protein kinase B-raf (Homo sapiens) (UniProt P15056); details: at 0.1 µM
Serine/threonine-protein kinase B-raf (Homo sapiens), sequence (P15056 whole entry): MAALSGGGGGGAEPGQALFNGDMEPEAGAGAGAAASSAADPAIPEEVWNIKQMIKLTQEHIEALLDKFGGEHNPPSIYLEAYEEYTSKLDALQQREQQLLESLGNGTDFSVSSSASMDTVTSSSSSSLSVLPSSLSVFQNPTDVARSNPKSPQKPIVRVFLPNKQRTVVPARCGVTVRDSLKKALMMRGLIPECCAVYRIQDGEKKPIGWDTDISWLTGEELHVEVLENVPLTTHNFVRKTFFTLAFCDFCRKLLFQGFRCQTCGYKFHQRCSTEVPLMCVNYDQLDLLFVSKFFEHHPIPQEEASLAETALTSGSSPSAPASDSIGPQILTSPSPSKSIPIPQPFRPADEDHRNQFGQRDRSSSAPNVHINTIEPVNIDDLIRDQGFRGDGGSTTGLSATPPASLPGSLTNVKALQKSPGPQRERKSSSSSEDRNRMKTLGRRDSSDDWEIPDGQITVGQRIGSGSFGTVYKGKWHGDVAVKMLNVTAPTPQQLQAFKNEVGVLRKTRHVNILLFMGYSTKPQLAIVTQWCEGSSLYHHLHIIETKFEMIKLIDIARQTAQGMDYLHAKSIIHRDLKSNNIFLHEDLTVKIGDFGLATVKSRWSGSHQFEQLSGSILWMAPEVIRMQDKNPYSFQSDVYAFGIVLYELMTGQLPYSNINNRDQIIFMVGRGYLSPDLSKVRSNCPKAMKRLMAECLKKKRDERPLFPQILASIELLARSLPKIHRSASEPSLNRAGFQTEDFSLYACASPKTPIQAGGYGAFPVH

[7] = molecular target: Serine/threonine-protein kinase B-raf (Homo sapiens) (UniProt P15056); details: at 1 µM
[8] = tested on: Serine/threonine-protein kinase B-raf (Homo sapiens), P15056 [V600E]; details: at 0.1 µM
Serine/threonine-protein kinase B-raf (Homo sapiens), P15056 [V600E], sequence (P15056 whole entry V600E): as the sequence (P15056 whole entry) above, with V600E counted along it

[9] = tested on: Serine/threonine-protein kinase B-raf (Homo sapiens), P15056 [V600E]; details: at 1 µM
[10] = molecular target: RAF proto-oncogene serine/threonine-protein kinase (Homo sapiens) (UniProt P04049); details: at 0.1 µM
RAF proto-oncogene serine/threonine-protein kinase (Homo sapiens), sequence (P04049 whole entry): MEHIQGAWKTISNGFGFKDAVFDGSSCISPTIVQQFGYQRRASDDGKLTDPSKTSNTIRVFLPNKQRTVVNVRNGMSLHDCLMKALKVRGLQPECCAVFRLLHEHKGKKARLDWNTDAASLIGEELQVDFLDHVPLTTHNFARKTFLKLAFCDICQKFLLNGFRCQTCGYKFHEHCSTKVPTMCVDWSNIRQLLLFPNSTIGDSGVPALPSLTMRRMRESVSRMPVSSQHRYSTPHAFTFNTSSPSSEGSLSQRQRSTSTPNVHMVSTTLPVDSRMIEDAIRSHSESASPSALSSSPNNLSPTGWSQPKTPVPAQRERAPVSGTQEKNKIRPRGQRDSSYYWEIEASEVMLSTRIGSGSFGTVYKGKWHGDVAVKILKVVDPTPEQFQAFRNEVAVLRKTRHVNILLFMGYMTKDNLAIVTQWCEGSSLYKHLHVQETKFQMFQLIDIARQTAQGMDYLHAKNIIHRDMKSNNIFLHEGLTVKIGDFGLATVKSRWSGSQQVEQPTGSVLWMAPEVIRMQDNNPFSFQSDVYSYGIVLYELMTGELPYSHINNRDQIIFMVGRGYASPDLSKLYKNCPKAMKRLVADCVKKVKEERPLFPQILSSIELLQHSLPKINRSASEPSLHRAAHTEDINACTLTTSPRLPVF

[11] = molecular target: RAF proto-oncogene serine/threonine-protein kinase (Homo sapiens) (UniProt P04049); details: at 1 µM
[12] = molecular target: T3, Interleukin-1 receptor-associated kinase 4 (Homo sapiens) (UniProt Q9NWZ3); details: at 0.1 µM
T3 sequence (whole entry): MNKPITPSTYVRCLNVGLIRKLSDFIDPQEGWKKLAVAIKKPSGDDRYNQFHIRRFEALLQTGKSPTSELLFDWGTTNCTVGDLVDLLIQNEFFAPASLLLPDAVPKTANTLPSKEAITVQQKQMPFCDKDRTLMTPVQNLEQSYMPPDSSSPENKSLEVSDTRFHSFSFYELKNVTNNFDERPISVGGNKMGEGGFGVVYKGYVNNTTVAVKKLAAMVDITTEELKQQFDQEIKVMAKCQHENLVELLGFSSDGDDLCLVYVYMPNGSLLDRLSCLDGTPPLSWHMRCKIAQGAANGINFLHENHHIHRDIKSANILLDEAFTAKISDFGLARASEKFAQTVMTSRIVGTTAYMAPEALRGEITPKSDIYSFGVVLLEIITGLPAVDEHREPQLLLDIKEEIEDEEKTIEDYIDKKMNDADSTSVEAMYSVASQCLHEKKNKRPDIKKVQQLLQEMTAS

[13] = molecular target: T3, Interleukin-1 receptor-associated kinase 4 (Homo sapiens); details: at 1 µM
[14] = molecular target: Leucine-rich repeat serine/threonine-protein kinase 2 (Homo sapiens) (UniProt Q5S007); details: at 0.1 µM
Leucine-rich repeat serine/threonine-protein kinase 2 (Homo sapiens), sequence (Q5S007 whole entry): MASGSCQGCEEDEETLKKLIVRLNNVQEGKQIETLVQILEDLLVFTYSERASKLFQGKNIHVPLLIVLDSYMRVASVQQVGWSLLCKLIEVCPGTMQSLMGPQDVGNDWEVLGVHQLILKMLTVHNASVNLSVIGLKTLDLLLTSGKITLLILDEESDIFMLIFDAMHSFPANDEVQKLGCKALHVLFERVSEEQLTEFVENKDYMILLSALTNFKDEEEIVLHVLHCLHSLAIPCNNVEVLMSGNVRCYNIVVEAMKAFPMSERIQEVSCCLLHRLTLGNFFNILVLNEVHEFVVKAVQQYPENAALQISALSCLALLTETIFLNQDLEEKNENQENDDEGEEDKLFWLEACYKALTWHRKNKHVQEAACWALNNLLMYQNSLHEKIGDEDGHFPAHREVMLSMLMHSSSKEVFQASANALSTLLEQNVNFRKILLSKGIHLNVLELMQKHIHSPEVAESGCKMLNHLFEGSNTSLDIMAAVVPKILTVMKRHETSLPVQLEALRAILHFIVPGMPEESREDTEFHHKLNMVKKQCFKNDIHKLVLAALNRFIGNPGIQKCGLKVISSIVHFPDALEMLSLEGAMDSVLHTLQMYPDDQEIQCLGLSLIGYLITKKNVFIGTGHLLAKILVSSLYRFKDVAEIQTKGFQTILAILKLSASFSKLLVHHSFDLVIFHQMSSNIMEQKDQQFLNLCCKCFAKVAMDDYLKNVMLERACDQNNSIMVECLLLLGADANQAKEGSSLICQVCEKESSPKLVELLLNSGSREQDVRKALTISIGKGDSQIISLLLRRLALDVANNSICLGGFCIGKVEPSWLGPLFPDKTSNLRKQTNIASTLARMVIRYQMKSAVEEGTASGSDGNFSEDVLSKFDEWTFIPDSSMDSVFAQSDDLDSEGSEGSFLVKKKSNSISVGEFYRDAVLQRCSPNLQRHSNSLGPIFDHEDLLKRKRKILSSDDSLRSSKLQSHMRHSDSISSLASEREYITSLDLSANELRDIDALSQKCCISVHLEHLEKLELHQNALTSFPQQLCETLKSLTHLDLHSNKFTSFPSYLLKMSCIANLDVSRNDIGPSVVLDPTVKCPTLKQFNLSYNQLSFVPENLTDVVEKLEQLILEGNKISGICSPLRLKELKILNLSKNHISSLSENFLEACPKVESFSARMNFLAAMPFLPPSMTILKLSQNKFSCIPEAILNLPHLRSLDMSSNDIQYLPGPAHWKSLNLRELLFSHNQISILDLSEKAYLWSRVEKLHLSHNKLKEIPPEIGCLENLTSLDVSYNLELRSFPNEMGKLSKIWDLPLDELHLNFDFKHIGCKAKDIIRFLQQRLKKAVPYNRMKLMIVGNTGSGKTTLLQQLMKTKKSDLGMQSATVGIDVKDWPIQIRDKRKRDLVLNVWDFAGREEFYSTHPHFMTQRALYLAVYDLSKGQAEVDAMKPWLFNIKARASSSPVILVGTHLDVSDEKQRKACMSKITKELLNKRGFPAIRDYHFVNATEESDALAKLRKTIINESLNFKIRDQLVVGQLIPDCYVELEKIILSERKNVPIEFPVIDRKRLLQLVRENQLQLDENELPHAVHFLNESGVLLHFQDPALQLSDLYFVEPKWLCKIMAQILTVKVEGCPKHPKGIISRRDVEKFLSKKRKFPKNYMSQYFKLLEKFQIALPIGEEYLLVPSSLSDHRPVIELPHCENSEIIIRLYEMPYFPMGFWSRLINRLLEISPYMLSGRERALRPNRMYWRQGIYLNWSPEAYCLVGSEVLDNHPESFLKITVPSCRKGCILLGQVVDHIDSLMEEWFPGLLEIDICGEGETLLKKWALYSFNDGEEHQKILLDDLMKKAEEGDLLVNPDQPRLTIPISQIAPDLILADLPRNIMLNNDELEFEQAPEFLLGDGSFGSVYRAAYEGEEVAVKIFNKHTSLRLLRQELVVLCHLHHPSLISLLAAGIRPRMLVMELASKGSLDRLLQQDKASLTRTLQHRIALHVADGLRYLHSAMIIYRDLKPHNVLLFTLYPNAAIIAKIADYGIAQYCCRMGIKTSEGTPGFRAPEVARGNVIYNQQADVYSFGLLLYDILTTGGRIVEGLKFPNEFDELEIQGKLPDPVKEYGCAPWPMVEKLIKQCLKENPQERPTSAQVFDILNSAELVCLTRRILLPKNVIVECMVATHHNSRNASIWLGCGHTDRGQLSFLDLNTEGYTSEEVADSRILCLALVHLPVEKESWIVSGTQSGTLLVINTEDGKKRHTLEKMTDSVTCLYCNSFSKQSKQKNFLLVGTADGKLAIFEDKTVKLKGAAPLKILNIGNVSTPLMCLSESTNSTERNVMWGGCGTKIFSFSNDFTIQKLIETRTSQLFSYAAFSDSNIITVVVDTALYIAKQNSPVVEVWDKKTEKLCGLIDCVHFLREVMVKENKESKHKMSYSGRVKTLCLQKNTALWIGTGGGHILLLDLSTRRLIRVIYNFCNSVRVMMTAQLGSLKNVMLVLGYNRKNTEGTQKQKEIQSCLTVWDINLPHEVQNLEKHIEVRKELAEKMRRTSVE

[15] = molecular target: Leucine-rich repeat serine/threonine-protein kinase 2 (Homo sapiens) (UniProt Q5S007); details: at 1 µM
[16] = tested on: Leucine-rich repeat serine/threonine-protein kinase 2 (Homo sapiens), Q5S007 [G2019S]; details: at 0.1 µM
Leucine-rich repeat serine/threonine-protein kinase 2 (Homo sapiens), Q5S007 [G2019S], sequence (Q5S007 whole entry G2019S): as the sequence (Q5S007 whole entry) above, with G2019S counted along it

[17] = tested on: Leucine-rich repeat serine/threonine-protein kinase 2 (Homo sapiens), Q5S007 [G2019S]; details: at 1 µM

Row | SMILES | inhibition [1] [%] | inhibition [2] [%] | inhibition [3] [%] | inhibition [4] [%] | inhibition [5] [%] | inhibition [6] [%] | inhibition [7] [%] | inhibition [8] [%] | inhibition [9] [%] | inhibition [10] [%] | inhibition [11] [%] | inhibition [12] [%] | inhibition [13] [%] | inhibition [14] [%] | inhibition [15] [%] | inhibition [16] [%] | inhibition [17] [%]
1 | CCn1c(-c2nonc2N)nc2c(C#CCN)ncc(OCCCN)c21 | 3.68 | 0.61 | 3.6 | 2.74 | 2.46 | -4.66 | -4.6 | -5.05 | -3.78 | 2.59 | 1.98 | 1.9 | -2 | 3.78 | 5.71 | 4.23 | 12.1
2 | Fc1ccc(-c2ncn(C3CCNCC3)c2-c2ccnc(Oc3ccccc3)n2)cc1 | 0.47 | 1.72 | -0.9 | -4.16 | -3.08 | 2.53 | 4.3 | 2.57 | 4.15 | -1.35 | 1.07 | 0.54 | 0.35 | -5.14 | -7.49 | -2.28 | -0.98
3 | COc1cccc(COc2cc(-n3cnc4ccccc43)sc2C(N)=O)c1 | -0.77 | 0.89 | 1.25 | -1.78 | 0.73 | -0.39 | 1.18 | 0.3 | 1.75 | 2.33 | 0.06 | -1.12 | -1.16 | 2.35 | 14.6 | 5.15 | 31.2
4 | NS(=O)(=O)c1ccc(-c2ccc3c(NC(=O)C4CC4)n[nH]c3c2)cc1 | 13 | 0.69 | 2.38 | 0.78 | 0.22 | 2.45 | 5.35 | 2.03 | 3.48 | 4.2 | 9.01 | -1.93 | 1.48 | 2.77 | 2.56 | 3.47 | 7.51
5 | Cc1cc(-c2ccco2)cc(C)c1/C=C/c1cncc(-c2nn[nH]n2)c1 | 0.02 | 1.68 | 6.08 | -1.84 | 0.77 | 1.61 | 1.61 | 1.63 | 3 | -1.69 | -5.34 | -0.17 | -0.12 | 4.45 | 8.02 | 5.52 | 5.78
6 | NC(=O)c1sc(-n2cnc3cc(C(F)(F)F)ccc32)cc1OCc1ccccc1Br | 2.02 | 2.56 | 3.46 | -0.71 | 1.87 | 3.64 | 2.26 | 1.31 | 2.01 | 1.82 | 5.05 | 0.4 | 1.13 | 3.39 | 6.23 | 3.66 | 6.47
7 | NS(=O)(=O)c1ccc(N/C=C2\C(=O)Nc3ccc4ncsc4c32)cc1 | 24.1 | 2.73 | 26.7 | -5.22 | 5.97 | 11 | 41 | 9.06 | 37.5 | -1.4 | 0.21 | 1.82 | 2.58 | 17.8 | 58.6 | 29.4 | 58.9
8 | COc1cc2c(cc1Nc1nc(Nc3ccsc3C(N)=O)c3cc[nH]c3n1)N(C(=O)CN(C)C)CCC2 |  | 1.43 | 2.18 | -0.11 | 1.86 | -0.02 | 1.67 | 0.32 | 0.47 | -0.98 | -4.6 | -1.66 | -1.26 | 80.8 | 86.2 | 63 | 61.2
9 | COc1cccc(-n2ncc3c(N/N=C/c4ccncc4)ncnc32)c1 | 41.6 | 26.7 | 73 | 2.84 | 3.98 | 10.3 | 21.5 | 11 | 23.1 | -6.75 | 3.93 | 2.61 | 4.07 | 4.32 | 16.6 | 7.97 | 37.4
10 | CCn1c(-c2nonc2N)nc2c(C#CC(C)(C)O)ncc(OCC3CCNCC3)c21 | 3.34 | 2.71 | 6.72 | -3.36 | -3.17 | 4.38 | 2.78 | 4.23 | 2.64 | 3.07 | 1.08 | -1.36 | 1.24 | -2.92 | 5 | 1.31 | 16.7
11 | COc1cc(C=NNc2ncnc3c2cnn3Cc2ccccc2)ccc1O | 7.59 | 14.6 | 30 | 2.67 | 1.13 | -5.44 | -5.52 | -5.58 | -4.22 | -0.2 | 8.55 | 1.48 | -1.52 | -2.34 | 3.59 | 1.06 | 10.1
12 | CCn1c(-c2nonc2N)nc2c(C#CC(C)(C)O)nc(O[C@@H](CN)c3ccccc3)cc21 | 6.97 | 2.89 | 23.8 | 0.99 | 1.24 | -0.9 | 5.48 | -1.97 | 6.51 | -3.13 | -0.12 | 2.57 | -0.97 | 1.02 | 12.4 | 5.6 | 35.9
13 | CCn1c(-c2nonc2N)nc2c(C#CC(C)(C)O)ncc(OC[C@@H]3CCCN3)c21 | 1.75 | -0.57 | 2.07 |  | -0.24 | 0.45 | 0.01 | 0.87 | 0.05 | 3.13 | 0.33 | 0.18 | 0.53 | 0.96 | 7.88 | 2.98 | 12.5
14 | Nc1nonc1-c1nc2cnccc2n1C1CCCCC1 | -0.87 | 1.72 | 3.33 | -2 | -0.79 | -2.13 | 4.56 | -1.6 | 5.12 | 2.21 | 13.7 | 2.08 | -1.3 | 4.67 | 20 | 9.49 | 45.5
